Results taken from PubChem BioAssay AID1159580 (chemical genetic matrix, 2015).
Several values for one entry are separate records, joined by “and”; a condition that tells them apart may be missing. Identical values can stand only once. About 2,000 (36%) of roughly 5,500 compounds were called active. Not shown: some 18% with an inconclusive outcome. Cut-off read from the data, not from the text of the source: active = normalized growth mostly below about 0.91 (no sharp cut-off); inconclusive = no clear call, values can overlap the other calls; inactive = mostly above about 0.92. Some of the results follow.

Test: chemical genetic growth profiling, strain panel (AID 1159580);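 note: tested at 20 µM; growth read once vehicle control cultures reached saturation at 30 °C; 1 = growth at the plate median or of vehicle wells; lower values mean less growth of the strain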
Conditions: S. cerevisiae deletion strains, growth OD
[1] = locus YBR229C, strain ROT2, active compounds read low
[2] = locus YDL101C, strain DUN1, active compounds read low
[3] = locus YDR150W, strain NUM1, active compounds read low
[4] = locus YHR030C, strain SLT2, active compounds read low
[5] = locus YJR043C, strain POL32, active compounds read low
[6] = locus YJR075W, strain HOC1, active compounds read low
[7] = locus YLR039C, strain RIC1, active compounds read low
[8] = locus YLR262C, strain YPT6, active compounds read low
[9] = locus YPL241C, strain CIN2, active compounds read low

Measured: normalized growth

CC1(C)CC23C(=O)CCC(O)C2(C)CCC13 (stereo not drawn)
inactive: locus YAL021C, strain ccr4, active compounds read low 0.956 | locus YAL026C, strain drs2, active compounds read low 0.989 | locus YAL030W, strain snc1, active compounds read low 0.979 | locus YBL061C, strain skt5, active compounds read low 0.99 | locus YBR009C, strain hhf1, active compounds read low 1.02 | locus YBR021W, strain FUR4, active compounds read low 0.995 | locus YBR023C, strain chs3, active compounds read low 0.993 | locus YBR171W, strain sec66, active compounds read low 0.974 | [1] 1.01 | locus YBR231C, strain swc5, active compounds read low 1.01 | locus YBR279W, strain paf1, active compounds read low 0.987 | locus YCL011C, strain gbp2, active compounds read low 0.979 | locus YCL016C, strain dcc1, active compounds read low 0.967 | locus YCL029C, strain bik1, active compounds read low 1 | locus YCL069W, strain vba3, active compounds read low 0.984 | locus YCR088W, strain abp1, active compounds read low 0.985 | locus YDL005C, strain med2, active compounds read low 0.97 | locus YDL035C, strain GPR1, active compounds read low 1.01 | locus YDL040C, strain nat1, active compounds read low 0.991 | locus YDL074C, strain BRE1, active compounds read low 1.05 | [2] 1.04 | locus YDL185W, strain tfp1, active compounds read low 1.01 | locus YDL192W, strain arf1, active compounds read low 1 | locus YDR001C, strain nth1, active compounds read low 0.986 | locus YDR069C, strain doa4, active compounds read low 0.967 | locus YDR101C, strain arx1, active compounds read low 0.983 | locus YDR137W, strain rgp1, active compounds read low 0.974 | [3] 1 | locus YDR159W, strain sac3, active compounds read low 0.988 | locus YDR162C, strain NBP2, active compounds read low 1.01 | locus YDR195W, strain ref2 0.957 | locus YDR297W, strain sur2, active compounds read low 1.01 | locus YDR318W, strain mcm21, active compounds read low 1 | locus YDR334W, strain swr1, active compounds read low 0.978 | locus YDR335W, strain msn5, active compounds read low 0.989 | locus YDR388W, active compounds read low 1.02 | locus YDR392W, strain spt3, active compounds read low 0.939 | locus YDR502C, strain sam2, active compounds read low 1.03 | locus YEL003W, strain gim4, active compounds read low 0.989 | locus YEL037C, strain rad23, active compounds read low 0.981 | locus YEL061C, strain CIN8 (second series), active compounds read low 0.985 | locus YER015W, strain faa2, active compounds read low 0.989 | locus YER016W, strain bim1, active compounds read low 0.961 | locus YER110C, active compounds read low 1.03 | locus YER111C, strain swi4, active compounds read low 0.971 | locus YER155C, strain BEM2 (second series), active compounds read low 0.985 | locus YER155C, strain BEM2, active compounds read low 1 | locus YER167W, strain BCK2, active compounds read low 0.997 | locus YFR010W, strain ubp6, active compounds read low 1 | locus YGL078C, strain dbp3, active compounds read low 1.02 | locus YGL086W, strain mad1, active compounds read low 1.01 | locus YGL167C, strain pmr1, active compounds read low 0.976 | locus YGL173C, strain kem1, active compounds read low 0.978 | locus YGL227W, strain vid30, active compounds read low 0.983 | locus YGL240W, strain doc1, active compounds read low 1.01 | locus YGL248W, strain PDE1, active compounds read low 1.06 | locus YGL253W, strain hxk2, active compounds read low 0.984 | locus YGR135W, strain pre9, active compounds read low 1.08 | locus YGR252W, strain gcn5, active compounds read low 1.05 | locus YHR013C, strain ard1, active compounds read low 0.952 | locus YHR027C, strain rpn1, active compounds read low 0.987 | [4] 1 and 1.03 | locus YHR079C, strain IRE1 (second series), active compounds read low 1.01 | locus YHR079C, strain IRE1, active compounds read low 1.04 | locus YHR094C, strain hxt1, active compounds read low 1.01 | locus YHR129C, strain ARP1, active compounds read low 1.01 | locus YHR142W, strain chs7, active compounds read low 0.96 | locus YHR200W, strain rpn10, active compounds read low 1.02 | locus YIL066C, strain RNR3, active compounds read low 1.01 | locus YIL073C, strain SPO22, active compounds read low 1.08 | locus YIL125W, strain kgd1, active compounds read low 0.998 | locus YIR030C, strain dcg1, active compounds read low 1.02 | locus YJL092W, strain hpr5, active compounds read low 0.994 | locus YJL095W, strain BCK1 (second series), active compounds read low 0.98 | locus YJL095W, strain BCK1, active compounds read low 1.1 and 1.04 | locus YJL115W, strain asf1, active compounds read low 0.97 | locus YJL129C, strain trk1, active compounds read low 0.955 | locus YJL134W, strain LCB3, active compounds read low 1.01 | locus YJL154C, strain vps35, active compounds read low 0.969 | locus YJL164C, strain tpk1, active compounds read low 0.997 | locus YJL166W, strain qcr8, active compounds read low 1.01 | locus YJL168C, strain set2, active compounds read low 0.996 | locus YJL187C, strain SWE1 (second series), active compounds read low 1.05 | [5] 0.983 | locus YJR066W, strain TOR1, active compounds read low 0.972 | [6] 1.03 | locus YKL009W, strain mrt4, active compounds read low 1.03 | locus YKL068W, active compounds read low 1 | locus YKL085W, strain MDH1 (second series), active compounds read low 1.01 | locus YKL085W, strain MDH1, active compounds read low 1.01 | locus YKL160W, strain elf1, active compounds read low 0.974 | locus YKL190W, strain CNB1, active compounds read low 1.01 | locus YKR001C, strain vps1, active compounds read low 1.04 | locus YKR026C, strain gcn3, active compounds read low 0.99 | locus YKR091W, strain srl3, active compounds read low 0.989 | locus YLL001W, strain dnm1, active compounds read low 0.99 | locus YLL026W, active compounds read low 0.994 | locus YLL041C, strain sdh2, active compounds read low 0.985 | locus YLR027C, strain aat2, active compounds read low 0.992 | [7] 1.13 | locus YLR058C, strain SHM2, active compounds read low 1.03 | locus YLR102C, strain apc9, active compounds read low 1 | locus YLR113W, strain HOG1, active compounds read low 1.03 | locus YLR221C, strain rsa3, active compounds read low 1.01 | locus YLR258W, strain gsy2, active compounds read low 0.984 | locus YLR262C, strain YPT6 (second series), active compounds read low 1.01 | [8] 1.07 | locus YLR268W, strain sec22, active compounds read low 0.995 | locus YLR320W, strain mms22, active compounds read low 0.997 | locus YLR330W, strain CHS5, active compounds read low 1.02 | locus YLR342W, strain FKS1 (second series), active compounds read low 1.01 | locus YLR342W, strain FKS1, active compounds read low 0.977 | locus YLR357W, strain rsc2, active compounds read low 0.956 | locus YLR370C, strain arc18, active compounds read low 0.981 | locus YLR371W, strain rom2, active compounds read low 0.995 | locus YLR384C, strain iki3, active compounds read low 0.952 | locus YLR418C, strain cdc73, active compounds read low 1.05 | locus YML016C, strain PPZ1, active compounds read low 1.02 | locus YML032C, strain rad52, active compounds read low 1.01 | locus YML120C, strain ndi1, active compounds read low 0.984 | locus YML124C, strain tub3, active compounds read low 1 | locus YMR058W, strain fet3, active compounds read low 0.987 | locus YMR078C, strain ctf18, active compounds read low 1.02 | locus YMR125W, strain sto1, active compounds read low 0.986 | locus YMR129W, active compounds read low 0.981 | locus YMR205C, strain PFK2, active compounds read low 0.999 | locus YMR223W, strain ubp8, active compounds read low 1.02 | locus YMR231W, strain pep5, active compounds read low 0.991 | locus YMR307W, strain GAS1, active compounds read low 1.08 | locus YNL067W, strain RPL9B, active compounds read low 1.03 | locus YNL071W, strain lat1, active compounds read low 0.991 | locus YNL183C, strain NPR1, active compounds read low 0.973 | locus YNL209W, strain ssb2, active compounds read low 0.988 | locus YNL233W, strain BNI4, active compounds read low 1.06 | locus YNL248C, strain rpa49, active compounds read low 0.951 | locus YNL250W, strain rad50, active compounds read low 1.02 | locus YNL271C, strain bni1, active compounds read low 0.999 | locus YNL298W, strain CLA4, active compounds read low 1.01 | locus YNL307C, strain MCK1, active compounds read low 1.02 | locus YNL322C, strain KRE1 (second series), active compounds read low 1 | locus YNR049C, strain mso1, active compounds read low 0.972 | locus YNR052C, strain pop2, active compounds read low 1.03 | locus YOL012C, strain htz1 1.22 | locus YOL147C, strain pex11, active compounds read low 1.02 | locus YOR001W, strain rrp6, active compounds read low 1.02 | locus YOR061W, strain CKA2, active compounds read low 1.01 | locus YOR069W, strain VPS5, active compounds read low 1.01 | locus YOR070C, strain gyp1, active compounds read low 0.987 | locus YOR080W, strain dia2, active compounds read low 0.981 | locus YOR083W, strain WHI5, active compounds read low 0.979 | locus YOR106W, strain vam3, active compounds read low 0.962 | locus YOR136W, strain idh2, active compounds read low 1.01 | locus YOR144C, strain elg1, active compounds read low 1.01 | locus YOR184W, strain ser1, active compounds read low 0.994 | locus YOR231W, strain MKK1, active compounds read low 1.05 | locus YOR265W, strain rbl2, active compounds read low 1 | locus YOR270C, strain vph1, active compounds read low 0.976 | locus YOR290C, strain snf2, active compounds read low 0.977 | locus YOR316C, strain cot1, active compounds read low 1.01 | locus YPL051W, strain arl3, active compounds read low 0.987 | locus YPL078C, strain atp4, active compounds read low 0.981 | locus YPL106C, strain sse1, active compounds read low 0.97 | locus YPL240C, strain hsp82, active compounds read low 1 | [9] 1.01 | locus YPL256C, strain CLN2, active compounds read low 1.04 | locus YPR119W, strain clb2, active compounds read low 1 | locus YPR141C, strain kar3, active compounds read low 1 | locus YPR163C, strain tif3, active compounds read low 1.01 | locus YPR167C, strain met16, active compounds read low 1.03 | strain wtn01, active compounds read low 0.984

Cc1cc(S(=O)(=O)NCCNc2nccc(C(F)(F)F)n2)c(C)cc1Cl
inactive: locus YAL013W, strain DEP1, active compounds read low 1.01 | [1] 1.02 | locus YCL061C, strain MRC1, active compounds read low 1.01 | [2] 1.01 | locus YDL134C, strain PPH21, active compounds read low 0.998 | [3] 0.933 | locus YEL061C, strain CIN8, active compounds read low 1.02 | locus YGR078C, strain PAC10, active compounds read low 1 | locus YGR229C, strain SMI1, active compounds read low 1.02 | [4] 0.957 | locus YHR087W, strain rtc3, active compounds read low 1.01 | [5] 1.01 | [6] 1 | [7] 0.991 | locus YLR058C, strain SHM2 (second series), active compounds read low 1.02 | locus YLR085C, strain ARP6, active compounds read low 1.01 | [8] 1.01 | locus YML094W, strain GIM5, active compounds read low 0.992 | locus YMR219W, strain ESC1, active compounds read low 1.01 | locus YMR263W, strain SAP30, active compounds read low 0.921 | locus YNL153C, strain GIM3, active compounds read low 1.02 | locus YNL298W, strain CLA4 (second series), active compounds read low 0.982 | locus YNL322C, strain KRE1, active compounds read low 1.01 | locus YNR030W, strain Alg12, active compounds read low 1.02 | locus YOL006C, strain TOP1, active compounds read low 1.02 | locus YPL055C, strain LGE1, active compounds read low 1.01 | [9] 1.06 | locus YPR135W, strain CTF4, active compounds read low 0.966
